Several values for one entry are separate records, joined by “and”; a condition that tells them apart may be missing. Identical values can stand only once. Out of some 5,500 compounds screened, about 2,000 (36%) were called active. Another 18% or so got no clear call; they are omitted. Rule as the data show it: active = normalized growth mostly below about 0.91 (no sharp cut-off); inconclusive = no clear call, values can overlap the other calls; inactive = mostly above about 0.92. The list shows a part of the results.
Test: chemical genetic growth profiling, strain panel (AID 1159580);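 also: tested at 20 µM; growth read once vehicle control cultures reached saturation at 30 °C; 1 = growth at the plate median or of vehicle wells; lower values mean less growth of the strain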
Conditions: S. cerevisiae deletion strains, growth OD

Measured: normalized growth

CC(=O)N[C@@H](CCC(=O)O)C(=O)O
inactive: locus YAL021C, strain ccr4, stronger effect = lower value 1.03 | locus YAL026C, strain drs2, stronger effect = lower value 1.03 | locus YAL030W, strain snc1, stronger effect = lower value 1.01 | locus YBL061C, strain skt5, stronger effect = lower value 1.03 | locus YBR009C, strain hhf1, stronger effect = lower value 0.994 | locus YBR021W, strain FUR4, stronger effect = lower value 1.01 | locus YBR023C, strain chs3, stronger effect = lower value 1.03 | locus YBR171W, strain sec66, stronger effect = lower value 1.03 | locus YBR229C, strain ROT2, stronger effect = lower value 1 | locus YBR231C, strain swc5, stronger effect = lower value 1.02 | locus YBR279W, strain paf1, stronger effect = lower value 1.02 | locus YCL011C, strain gbp2, stronger effect = lower value 1.02 | locus YCL016C, strain dcc1, stronger effect = lower value 1.03 | locus YCL029C, strain bik1, stronger effect = lower value 1.02 | locus YCL069W, strain vba3, stronger effect = lower value 1.02 | locus YCR088W, strain abp1, stronger effect = lower value 1.02 | locus YDL005C, strain med2, stronger effect = lower value 1.02 | locus YDL035C, strain GPR1, stronger effect = lower value 1.01 | locus YDL040C, strain nat1, stronger effect = lower value 1.01 | locus YDL074C, strain BRE1, stronger effect = lower value 1.02 | locus YDL101C, strain DUN1, stronger effect = lower value 1.01 | locus YDL134C, strain PPH21, stronger effect = lower value 1.01 | locus YDL185W, strain tfp1, stronger effect = lower value 1 | locus YDL192W, strain arf1, stronger effect = lower value 1.01 | locus YDR001C, strain nth1, stronger effect = lower value 1.02 | locus YDR069C, strain doa4, stronger effect = lower value 1.03 | locus YDR101C, strain arx1, stronger effect = lower value 1.02 | locus YDR137W, strain rgp1, stronger effect = lower value 1.04 | locus YDR150W, strain NUM1, stronger effect = lower value 0.99 | locus YDR159W, strain sac3, stronger effect = lower value 1.01 | locus YDR162C, strain NBP2, stronger effect = lower value 1.01 | locus YDR195W, strain ref2 1.02 | locus YDR297W, strain sur2, stronger effect = lower value 1.02 | locus YDR318W, strain mcm21, stronger effect = lower value 1.03 | locus YDR334W, strain swr1, stronger effect = lower value 1.02 | locus YDR335W, strain msn5, stronger effect = lower value 1.02 | locus YDR388W, stronger effect = lower value 1.01 | locus YDR392W, strain spt3, stronger effect = lower value 1.05 | locus YDR502C, strain sam2, stronger effect = lower value 1.01 | locus YEL003W, strain gim4, stronger effect = lower value 1.01 | locus YEL037C, strain rad23, stronger effect = lower value 1.02 | locus YEL061C, strain CIN8 (second series), stronger effect = lower value 1.02 | locus YEL061C, strain CIN8, stronger effect = lower value 1.01 | locus YER015W, strain faa2, stronger effect = lower value 1.02 | locus YER016W, strain bim1, stronger effect = lower value 1.03 | locus YER110C, stronger effect = lower value 1.01 | locus YER111C, strain swi4, stronger effect = lower value 1.02 | locus YER155C, strain BEM2 (second series), stronger effect = lower value 1.01 | locus YER155C, strain BEM2, stronger effect = lower value 1.01 | locus YER167W, strain BCK2, stronger effect = lower value 1.01 | locus YFR010W, strain ubp6, stronger effect = lower value 1.01 | locus YGL078C, strain dbp3, stronger effect = lower value 0.996 | locus YGL086W, strain mad1, stronger effect = lower value 0.986 | locus YGL167C, strain pmr1, stronger effect = lower value 1.02 | locus YGL173C, strain kem1, stronger effect = lower value 1.01 | locus YGL227W, strain vid30, stronger effect = lower value 1.02 | locus YGL240W, strain doc1, stronger effect = lower value 1.01 | locus YGL248W, strain PDE1, stronger effect = lower value 1 | locus YGL253W, strain hxk2, stronger effect = lower value 1.04 | locus YGR078C, strain PAC10, stronger effect = lower value 0.999 | locus YGR135W, strain pre9, stronger effect = lower value 1.01 | locus YGR252W, strain gcn5, stronger effect = lower value 0.974 | locus YHR013C, strain ard1, stronger effect = lower value 1.06 | locus YHR027C, strain rpn1, stronger effect = lower value 1.02 | locus YHR030C, strain SLT2, stronger effect = lower value 1 and 0.981 | locus YHR079C, strain IRE1 (second series), stronger effect = lower value 1.02 | locus YHR079C, strain IRE1, stronger effect = lower value 0.981 | locus YHR094C, strain hxt1, stronger effect = lower value 1.01 | locus YHR129C, strain ARP1, stronger effect = lower value 1 | locus YHR142W, strain chs7, stronger effect = lower value 1.05 | locus YHR200W, strain rpn10, stronger effect = lower value 1 | locus YIL066C, strain RNR3, stronger effect = lower value 1.01 | locus YIL073C, strain SPO22, stronger effect = lower value 1.06 | locus YIL125W, strain kgd1, stronger effect = lower value 1 | locus YIR030C, strain dcg1, stronger effect = lower value 1.01 | locus YJL092W, strain hpr5, stronger effect = lower value 1.02 | locus YJL095W, strain BCK1 (second series), stronger effect = lower value 1.03 | locus YJL095W, strain BCK1, stronger effect = lower value 1.01 and 0.983 | locus YJL115W, strain asf1, stronger effect = lower value 1.01 | locus YJL129C, strain trk1, stronger effect = lower value 1.04 | locus YJL134W, strain LCB3, stronger effect = lower value 1.01 | locus YJL154C, strain vps35, stronger effect = lower value 1.02 | locus YJL164C, strain tpk1, stronger effect = lower value 1.01 | locus YJL166W, strain qcr8, stronger effect = lower value 1 | locus YJL168C, strain set2, stronger effect = lower value 1.01 | locus YJL187C, strain SWE1 (second series), stronger effect = lower value 1.01 | locus YJL187C, strain SWE1, stronger effect = lower value 1.03 | locus YJR043C, strain POL32, stronger effect = lower value 0.999 | locus YJR066W, strain TOR1, stronger effect = lower value 0.909

— PubChem BioAssay AID1159580 (chemical genetic matrix, 2015)
